PubChem BioAssay (NCATS)
Inconclusive results are not listed. A call without a number means that no potency is given here. The source made the active and inactive calls. Calls come from the whole dose curve; as a rule, active = well fitted cell-killing curve with a large enough effect; inconclusive = small, poorly fitted or top-dose-only effect; inactive = no such curve, though single readings can be large or run the other way.

Assay: qHTS of pediatric cancer cell lines to identify multiple opportunities for drug repurposing: Primary screen for LAN-5 cells (AID 1347100)
Settings: LAN-5 neuroblastoma viability, CellTiter-Glo luminescence, 48 h; series mostly up to 46 µM
Description: Drug repurposing or repositioning has been offered as a strategy for drug development in oncology programs. This approach has special potential for childhood cancers and other rare or orphan diseases, where the expected return on new drug development has been a disincentive to pharmaceuticals.
In this project we exploit the poly-pharmacology of drugs to discover new indications via phenotypic screening of a panel of 19 well-characterized cell lines derived from solid tumors seen in children and adolescents. The goal is to identify approved drugs with previously unrecognized anticancer properties that has the potential to reveal new mechanisms and biological processes involved in carcinogenesis or drug resistance. We employed a titration-based paradigm (quantitative high-throughput screening or qHTS), where all compounds were tested at multiple concentrations for their effect on cell viability. Concentration-response curves (CRCs) were derived directly from the primary screen, and both potency and efficacy values were used to identify compounds with robust bioactivity profiles. We screened the NIH Chemical Genomics Center (NCGC) Pharmaceutical Collection (NPC) and Mechanism Interrogation Plate (MIPE) small molecule collections of approved and investigational compounds against these cell lines; and measured metabolically active cells after 48 hours of compound treatment as a proxy for cell viability.
Assay Submitter: Nathalia J. Martinez, National Center for Advancing Translational Sciences, National Institutes of Health, Rockville, MD, USA; email: natalia.martinez@nih.gov
[1] Shen, M et al. Quantitative high-throughput phenotypic screening of pediatric cancer cell lines identifies multiple opportunities for drug repurposing. Oncotarget 2017 Dec 19;9(4):4758-4772. PMID 29435139.
The cells were obtained from University of North Carolina (UNC), Pediatric Preclinical Testing Program (PPT), and Coriell Institute (CI).
qHTS cell viability assay:
Cells were assayed in growth media at a density of 500-1,000 cells/well. Five microliters of cells were dispensed into 1,536-well, white, solid-bottom, TC-treated plates (Greiner Bio One) using a multidrop dispenser and incubated at 37 degrees C, 5% CO2, under a humidified atmosphere for 5 hours. Twenty-three nanoliters of compounds and controls (neutral control DMSO or positive control bortezomib at final concentration of 2.3 µM) were subsequently transferred by Kalypsys pintool. For primary screens, the MIPE collection was tested at 11-point dilutions (final concentrations range from 0.78 nM to 46 µM) and the NPC collection at 8-point dilutions (final concentrations range from 0.59 nM to 46 µM). Compounds tested in follow-up screens were assayed at 11-point dilutions. Cells were incubated for 48 hours, followed by addition of 3 µL of CellTiter-Glo (Promega). After a 15 min incubation at room temperature, samples were analyzed for luminescence intensity using a ViewLux High-throughput CCD imager equipped with clear filters.
Potency is the fitted concentration of half-maximal effect.

Structure (SMILES)	Potency	activity change, negative = cytotoxic
CC1(C)Oc2ccc(C#N)cc2[C@@H](N2CCCC2=O)[C@@H]1O	inactive	
CS(=O)(=O)c1ccc([C@@H](O)[C@@H](CF)NC(=O)C(Cl)Cl)cc1	inactive	
O=c1[nH]cnc2c1ncn2[C@@H]1O[C@H](CO)[C@@H](O)[C@H]1O	inactive	
Nc1ccc(S(=O)(=O)NC(=O)c2ccccc2)cc1	inactive	
NC(N)=NCCC[C@H](N)C(=O)O		8.53% [at 4.84 µM] (inactive)
CCN(CC)CCNC(=O)c1c(C)[nH]c(/C=C2\C(=O)Nc3ccc(F)cc32)c1C	11.9 µM (active)	
C[C@](N)(Cc1ccc(O)cc1)C(=O)O		-5.33% [at 4.84 µM] (inactive)
[O-][n+]1cccc(CO)c1	inactive	
OCC(CO)N[C@H]1C[C@](O)(CO)[C@@H](O)[C@H](O)[C@H]1O	inactive	
O=C(O)COc1nn(Cc2ccccc2)c2ccccc12	inactive	
N[C@H](C(=O)O)c1ccc(O)cc1	inactive	
C[C@H]1O[C@H](O[C@H]2[C@H](O)[C@@H](O)[C@@H](O[C@H]3[C@H](O)[C@@H](O)[C@H](O)O[C@@H]3CO)O[C@@H]2CO)[C@H](O)[C@@H](O)[C@@H]1N[C@H]1C=C(CO)[C@@H](O)[C@H](O)[C@H]1O	inactive	
[Cl][In]([Cl])[Cl]	inactive	
CC1(C)[C@@H]2CC[C@@]1(C)C(=O)C2	inactive	
O=C1Nc2ccc(Cl)cc2[C@@](C#CC2CC2)(C(F)(F)F)O1	inactive	
Nc1nc2c(ncn2CCC(CO)CO)c(=O)[nH]1	inactive	
CC(C)C(=O)c1c(C(C)C)nn2ccccc12	inactive	
COc1cc2[nH]c(=O)[nH]c(=O)c2cc1OC	inactive	
CCn1cc(C(=O)O)c(=O)c2cnc(N3CCNCC3)nc21	inactive	
O=C(O)Cc1sc(-c2ccccc2)nc1-c1ccc(Cl)cc1	inactive	

Structure (SMILES)	Potency	activity change, negative = cytotoxic
O=C(O)[C@@H]1CSCN1	inactive	
CCN(CC)C(=O)Nc1ccc(OCC(O)CNC(C)(C)C)c(C(C)=O)c1 (stereo not given)	inactive	
CCCCN(CCCC)CCCOC(=O)c1ccc(N)cc1	inactive	
O=C1O[C@H]([C@@H](O)CO)C(O)=C1O	inactive	
C[C@@H]1C[C@H]2[C@@H]3C[C@H](F)C4=CC(=O)C=C[C@]4(C)[C@@]3(F)[C@@H](O)C[C@]2(C)[C@@]1(O)C(=O)CO	inactive	
O=c1[nH]c(=O)c2[nH]c(=O)[nH]c2[nH]1		19.2% [at 9.22 µM] (inactive)
CC1=C(/C=C/C(C)=C/C=C/C(C)=C/C(=O)O)C(C)(C)CCC1	inactive	
COc1ccc2cc1Oc1cc3c(cc1OC)CC[N+](C)(C)[C@H]3Cc1ccc(cc1)Oc1c(OC)c(OC)cc3c1[C@@H](C2)[N+](C)(C)CC3	inactive	
CC(C)(C)C(=O)NCCCC(=O)O	inactive	
CCCCC/C(C=O)=C\c1ccccc1	inactive	
O=C1N=C(O)CN1/N=C/c1ccc(-c2ccc([N+](=O)[O-])cc2)o1	inactive	
NC(CSCC(=O)O)C(=O)O (stereo not given)	inactive	
C[C@@H](O)[C@H](N)C(=O)O	inactive	
CCC(=O)Nc1ccc(O)cc1	inactive	
Cn1c(=O)c2c(ncn2CC2OCCO2)n(C)c1=O	inactive	
C#CCN(C)Cc1ccccc1	inactive	
CC(O)COc1ccccc1 (stereo not given)	inactive	
Cc1ncc(COP(=O)(O)O)c(C=O)c1O	inactive	
C[C@H]1O[C@@H](n2cc(F)c(=O)[nH]c2=O)[C@H](O)[C@@H]1O	inactive	
Nc1ccc(S(=O)(=O)Nc2nccs2)cc1	inactive	
